# Assay results taken from PubChem BioAssay (NCI).
# About 79,000 compounds went through this panel and 15% of them were active in at least one assay; those are over-represented in the sample as a whole. Unmarked numbers belong to inactive results. Calls of active or inactive are those of the source. No stated cut-off is given here; in the data, active means growth inhibition above about 70%; inactive means the rest.
# Assays:
# [1] = NCI Yeast Anticancer Drug Screen. Data for the rad52 strain (AID 147);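 further: 0% = growth of vehicle-treated control cultures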; details: S. cerevisiae rad52 mutant growth inhibition, hits give high values
# Method in brief: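 Read-out: growth inhibition versus vehicle-treated controls. Cells were a DNA repair-deficient yeast strain treated with compounds.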
# [2] = NCI Yeast Anticancer Drug Screen. Data for the rad50EPP+ strain (AID 151);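 further: 0% = growth of vehicle-treated control cultures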; details: S. cerevisiae rad50 mutant strain, hits give high values
# Method in brief: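 Growth inhibition read against vehicle controls in rad50EPP+ yeast, a strain altered in DNA damage repair, after compound exposure.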
# [3] = NCI Yeast Anticancer Drug Screen. Data for the mgt1 strain (AID 153); details: S. cerevisiae mgt1 mutant growth inhibition, hits give high values
# Method in brief: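 mgt1 yeast grown with test compound; read-out is growth inhibition versus vehicle-treated cultures.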
# [4] = NCI Yeast Anticancer Drug Screen. Data for the rad50 strain (AID 155);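 further: 0% = growth of vehicle-only cultures of the same strain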; details: S. cerevisiae rad50 strain growth inhibition, hits give high values
# Method in brief: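 Vehicle-treated cultures provide the reference for the growth inhibition reported for compound-exposed, repair-deficient yeast.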
# [5] = NCI Yeast Anticancer Drug Screen. Data for the mec2-1 strain (AID 157); details: S. cerevisiae mec2-1 strain, hits give high values
# Method in brief: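 Yeast mec2-1 mutant treated with compound. Readout: growth inhibition vs vehicle controls.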
# [6] = NCI Yeast Anticancer Drug Screen. Data for the sgs1 mgt1 strain (AID 161);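 further: 0% = growth of cultures given vehicle only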; details: S. cerevisiae sgs1 mgt1 strain, hits give high values
# Method in brief: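 Test agents were incubated with a DNA-repair-mutant yeast strain. Growth was then read and compared against vehicle-treated controls.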
# [7] = NCI Yeast Anticancer Drug Screen. Data for the CLN2oe strain (AID 163);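 further: 0% = growth of vehicle-only control cultures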; details: S. cerevisiae CLN2oe strain, hits give high values
# Method in brief: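 Read-out: yeast growth inhibition, expressed relative to vehicle-only controls. The strain bears an engineered cell-cycle alteration.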
# [8] = NCI Yeast Anticancer Drug Screen. Data for the cln2 rad14 strain (AID 165);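 further: 0% = growth equal to vehicle treated cultures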; details: S. cerevisiae cln2 rad14 strain, hits give high values
# Method in brief: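 cln2 rad14 yeast strain; compound exposure; growth inhibition read vs vehicle controls.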
# [9] = NCI Yeast Anticancer Drug Screen. Data for the bub3 strain (AID 167); details: S. cerevisiae bub3 mutant strain, hits give high values
# Method in brief: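 Mutant yeast screening strain plus compound; vehicle-treated cultures serve as the 0% inhibition reference.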
# [10] = NCI Yeast Anticancer Drug Screen. Data for the wt2 strain (AID 169); details: S. cerevisiae wt2 strain growth inhibition, hits give high values
# Method in brief: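 Read-out: growth inhibition versus vehicle-treated control cultures after compound exposure of the yeast strain.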
# [11] = NCI Yeast Anticancer Drug Screen. Data for the mlh1 strain (AID 171);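 further: 0% = growth of vehicle-treated control cultures of the same strain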; details: S. cerevisiae mlh1 strain growth inhibition, hits give high values
# Method in brief: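 Read-out: growth inhibition versus vehicle controls. Strain: engineered yeast with a defined DNA repair or cell cycle defect, compound-treated.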
# [12] = NCI Yeast Anticancer Drug Screen. Data for the sgs1 strain (AID 173);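 further: 0% = growth of vehicle-only control cultures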; details: S. cerevisiae sgs1 mutant, hits give high values
# Method in brief: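 Read-out: yeast growth inhibition relative to vehicle controls, following compound exposure of a strain with a defined DNA repair/cell cycle alteration.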
# [13] = NCI Yeast Anticancer Drug Screen. Data for the mlh1 rad18 strain (AID 175); details: S. cerevisiae mlh1 rad18 strain growth inhibition, hits give high values
# Method in brief: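 Yeast w/ defined DNA-repair lesions; compound exposure; growth vs vehicle controls → % inhibition.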
# [14] = NCI Yeast Anticancer Drug Screen. Data for the rad18 strain (AID 177); details: S. cerevisiae rad18 mutant growth inhibition, hits give high values
# Method in brief: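 Readout: growth inhibition vs vehicle controls. Cells: genetically altered yeast strain, DNA repair defect.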
# [15] = NCI Yeast Anticancer Drug Screen. Data for the wt1 strain (AID 149);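 further: 0% = growth of vehicle-treated wt1 cultures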; details: S. cerevisiae wt1 strain (SPY 50644) growth inhibition, hits give high values
# Method in brief: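 Each compound is tested on wt1 yeast and the loss of growth versus vehicle gives the inhibition value.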
# [16] = NCI Yeast Anticancer Drug Screen. Data for the rad14 strain (AID 159);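 further: 0% = growth of vehicle-treated control cultures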; details: S. cerevisiae rad14 strain growth inhibition, hits give high values
# Method in brief: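 Inhibition of growth is reported for a repair-deficient yeast mutant following compound treatment, calculated relative to cultures that received vehicle.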
# [17] = at 5.0 µM (retest, dose inferred, filed as 0.5)
# [18] = at 50.0 µM (retest, dose inferred, filed as 5.0)
structure (smiles),measurement,setting,value
Cc1cc(Cl)nc2nc(Cl)c(N)cc12,growth inhibition,[1]; at 1.2 µM,-8%
same,growth inhibition,[1]; at 3.7 µM,-3%
same,growth inhibition,[1]; at 11.0 µM,-10%
same,growth inhibition,[1]; at 33.0 µM,16%
same,growth inhibition,[1]; at 100.0 µM,69%
same,growth inhibition,[2]; at 1.2 µM,-17%
same,growth inhibition,[2]; at 3.7 µM,-17%
same,growth inhibition,[2]; at 11.0 µM,-13%
same,growth inhibition,[2]; at 33.0 µM,0%
same,growth inhibition,[2]; at 100.0 µM,49%
same,growth inhibition,[3]; at 1.2 µM,-14%
same,growth inhibition,[3]; at 3.7 µM,-12%
same,growth inhibition,[3]; at 11.0 µM,-9%
same,growth inhibition,[3]; at 33.0 µM,20%
same,growth inhibition,[3]; at 100.0 µM,87% (active)
same,growth inhibition,[4]; at 1.2 µM,-4%
same,growth inhibition,[4]; at 3.7 µM,-18%
same,growth inhibition,[4]; [17],11%
same,growth inhibition,[4]; at 11.0 µM,-4%
same,growth inhibition,[4]; at 33.0 µM,8%
same,growth inhibition,[4]; [18],55%
same,growth inhibition,[4]; at 50.0 µM,38.6%
same,growth inhibition,[4]; at 100.0 µM,51%
same,growth inhibition,[5]; at 1.2 µM,-13%
same,growth inhibition,[5]; at 3.7 µM,-17%
same,growth inhibition,[5]; [17],7%
same,growth inhibition,[5]; at 11.0 µM,-7%
same,growth inhibition,[5]; at 33.0 µM,32%
same,growth inhibition,[5]; [18],62%
same,growth inhibition,[5]; at 50.0 µM,62.9%
same,growth inhibition,[5]; at 100.0 µM,44%
same,growth inhibition,[6]; [17],-11%
same,growth inhibition,[6]; [18],55%
same,growth inhibition,[6]; at 50.0 µM,73.5% (active)
same,growth inhibition,[7]; at 1.2 µM,4%
same,growth inhibition,[7]; at 3.7 µM,1%
same,growth inhibition,[7]; at 11.0 µM,5%
same,growth inhibition,[7]; at 33.0 µM,6%
same,growth inhibition,[7]; at 100.0 µM,54%
same,growth inhibition,[8]; [17],29%
same,growth inhibition,[8]; [18],42%
same,growth inhibition,[8]; at 50.0 µM,22.6%
same,growth inhibition,[9]; at 1.2 µM,-20%
same,growth inhibition,[9]; at 3.7 µM,-2%
same,growth inhibition,[9]; [17],-24%
same,growth inhibition,[9]; at 11.0 µM,-4%
same,growth inhibition,[9]; at 33.0 µM,1%
same,growth inhibition,[9]; [18],30%
same,growth inhibition,[9]; at 50.0 µM,48.2%
same,growth inhibition,[9]; at 100.0 µM,67%
same,growth inhibition,[10]; at 1.2 µM,-22%
same,growth inhibition,[10]; at 3.7 µM,-16%
same,growth inhibition,[10]; at 11.0 µM,-24%
same,growth inhibition,[10]; at 33.0 µM,21%
same,growth inhibition,[10]; at 100.0 µM,94% (active)
same,growth inhibition,[11]; at 1.2 µM,-16%
same,growth inhibition,[11]; at 3.7 µM,-2%
same,growth inhibition,[11]; at 11.0 µM,-2%
same,growth inhibition,[11]; at 33.0 µM,14%
same,growth inhibition,[11]; at 100.0 µM,80% (active)
same,growth inhibition,[12]; at 1.2 µM,-2%
same,growth inhibition,[12]; at 3.7 µM,-6%
same,growth inhibition,[12]; at 11.0 µM,-1%
same,growth inhibition,[12]; at 33.0 µM,13%
same,growth inhibition,[12]; at 100.0 µM,63%
same,growth inhibition,[13]; [17],11%
same,growth inhibition,[13]; [18],84% (active)
same,growth inhibition,[14]; at 1.2 µM,-29%
same,growth inhibition,[14]; at 3.7 µM,-24%
same,growth inhibition,[14]; at 11.0 µM,-10%
same,growth inhibition,[14]; at 33.0 µM,35%
same,growth inhibition,[14]; at 100.0 µM,80% (active)
CCN(CC)CC(O)C1CCC(c2ccccc2)CC1 (stereo not given),growth inhibition,[1]; at 1.2 µM,2%
same,growth inhibition,[1]; at 3.7 µM,11%
same,growth inhibition,[1]; at 11.0 µM,22%
same,growth inhibition,[1]; at 33.0 µM,52%
same,growth inhibition,[1]; at 100.0 µM,78% (active)
same,growth inhibition,[15]; at 1.2 µM,1%
same,growth inhibition,[15]; at 3.7 µM,10%
same,growth inhibition,[15]; at 11.0 µM,5%
same,growth inhibition,[15]; at 33.0 µM,13%
same,growth inhibition,[15]; at 100.0 µM,40%
same,growth inhibition,[4]; at 1.2 µM,5%
same,growth inhibition,[4]; at 3.7 µM,12%
same,growth inhibition,[4]; [17],13%
same,growth inhibition,[4]; at 11.0 µM,22%
same,growth inhibition,[4]; at 33.0 µM,61%
same,growth inhibition,[4]; [18],78% (active)
same,growth inhibition,[4]; at 50.0 µM,84.8% (active)
same,growth inhibition,[4]; at 100.0 µM,83% (active)
same,growth inhibition,[5]; at 1.2 µM,3%
same,growth inhibition,[5]; at 3.7 µM,12%
same,growth inhibition,[5]; [17],11%
same,growth inhibition,[5]; at 11.0 µM,16%
same,growth inhibition,[5]; at 33.0 µM,42%
same,growth inhibition,[5]; [18],76% (active)
same,growth inhibition,[5]; at 50.0 µM,36%
same,growth inhibition,[5]; at 100.0 µM,79% (active)
same,growth inhibition,[16]; at 1.2 µM,13%
same,growth inhibition,[16]; at 3.7 µM,34%
same,growth inhibition,[16]; at 11.0 µM,41%
same,growth inhibition,[16]; at 33.0 µM,89% (active)
same,growth inhibition,[16]; at 100.0 µM,98% (active)
same,growth inhibition,[6]; [17],31%
same,growth inhibition,[6]; [18],95% (active)
same,growth inhibition,[6]; at 50.0 µM,92.7% (active)
same,growth inhibition,[7]; at 1.2 µM,6%
same,growth inhibition,[7]; at 3.7 µM,10%
same,growth inhibition,[7]; at 11.0 µM,41%
same,growth inhibition,[7]; at 33.0 µM,55%
same,growth inhibition,[7]; at 100.0 µM,80% (active)
same,growth inhibition,[8]; [17],28%
same,growth inhibition,[8]; [18],70% (active)
same,growth inhibition,[8]; at 50.0 µM,65.3%
same,growth inhibition,[9]; at 1.2 µM,1%
same,growth inhibition,[9]; at 3.7 µM,8%
same,growth inhibition,[9]; [17],27%
same,growth inhibition,[9]; at 11.0 µM,30%
same,growth inhibition,[9]; at 33.0 µM,64%
same,growth inhibition,[9]; [18],87% (active)
same,growth inhibition,[9]; at 50.0 µM,83% (active)
same,growth inhibition,[9]; at 100.0 µM,84% (active)
same,growth inhibition,[10]; at 1.2 µM,3%
same,growth inhibition,[10]; at 3.7 µM,9%
same,growth inhibition,[10]; at 11.0 µM,16%
same,growth inhibition,[10]; at 33.0 µM,45%
same,growth inhibition,[10]; at 100.0 µM,83% (active)
same,growth inhibition,[11]; at 1.2 µM,3%
same,growth inhibition,[11]; at 3.7 µM,10%
same,growth inhibition,[11]; at 11.0 µM,24%
same,growth inhibition,[11]; at 33.0 µM,62%
same,growth inhibition,[11]; at 100.0 µM,91% (active)
same,growth inhibition,[12]; at 1.2 µM,3%
same,growth inhibition,[12]; at 3.7 µM,16%
same,growth inhibition,[12]; at 11.0 µM,32%
same,growth inhibition,[12]; at 33.0 µM,72% (active)
same,growth inhibition,[12]; at 100.0 µM,93% (active)
same,growth inhibition,[13]; [17],36%
same,growth inhibition,[13]; [18],86% (active)
same,growth inhibition,[13]; at 50.0 µM,68.9%
same,growth inhibition,[14]; at 1.2 µM,7%
same,growth inhibition,[14]; at 3.7 µM,12%
same,growth inhibition,[14]; at 11.0 µM,13%
same,growth inhibition,[14]; at 33.0 µM,32%
same,growth inhibition,[14]; at 100.0 µM,78% (active)
